Rows were chosen to be rich in hits. Some 2.3% of all compounds tested hit in one or more screens of this group.
Mcl1-Noxa inh – Mcl-1/Noxa binding inhibitors, primary screen, biochemical, TR-FRET, 1536-well; Induced myeloid leukemia cell differentiation protein Mcl-1 (Homo sapiens), Q07820; TR-FRET Mcl-1/Noxa peptide binding, 2 h; inhibition, % at 21.7 µM; actives 1.5% (n = 220,000); AID 1022, 2008;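 active means compounds that cut the protein-peptide binding signal by more than 50% relative to plate controls in a single-dose test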;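 further: His-tagged Mcl-1 with rhodamine Noxa BH3 peptide and terbium anti-His antibody; 0% = Mcl-1 plus Noxa peptide wells and 100% = peptide-only wells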
Mcl-1 Bim block – inhibitors of Bim peptide binding to Mcl-1, primary screen, biochemical, bead-based flow cytometry, multiplex. actives 0.1% (n = 190,000). Bim peptide-Mcl-1 binding. inhibition, % at 10 µM. Induced myeloid leukemia cell differentiation protein Mcl-1 (Homo sapiens), Q07820; in the data active means inhibition above about 40%;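 further: 0% = no compound tracer wells and 100% = peptide blocker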
Mcl1 Bid PPI – Mcl-1/Bid binding inhibitors, primary screen, biochemical, TR-FRET, 1536-well | Induced myeloid leukemia cell differentiation protein Mcl-1 (Homo sapiens), Q07820 | TR-FRET Mcl-1/Bid-Dy647 peptide binding | inhibition, % at 21.7 µM | actives 0.97% (n = 220,000);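 active means compounds that cut the binding signal by more than half at the single screening dose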;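 further: His-tagged Mcl-1 with europium anti-His antibody binding Bid BH3 peptide; 0% = Mcl-1 plus peptide wells and 100% = peptide-only wells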
GLD-1 RNA inh – GLD-1/TGE RNA complex disruptors, primary screen, biochemical, fluorescence polarization; purified GLD-1 + fluorescein TGE RNA; inhibition, % at 5.96 µM; actives 0.44% (n = 320,000);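 active means percent inhibition above a per-plate cutoff, the plate mean of test compounds plus 3 SD, cut at about 30% in these data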;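 further: 0% = DMSO wells with GLD-1 and probe and 100% = wells lacking GLD-1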
Bcl-xL primary – inhibitors of human Bcl-xL, primary screen, biochemical, fluorescence polarization, HTS; Bcl-2-like protein 1 (Homo sapiens), Q07817; GST-Bcl-xL / FITC-Bim BH3 peptide fluorescence polarization; inhibition, % at 10.9 µM; actives 0.7% (n = 320,000);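 active means inhibition above the mean of all tested compounds plus 3 SD, cutoff set per campaign, cut at about 30% in these data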;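 further: 0% = DMSO wells and 100% = unlabeled Bim-BH3 peptide competitor; inhibitors lower millipolarization by displacing the labeled peptide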
Target sequence (Q07817 whole entry, looked up): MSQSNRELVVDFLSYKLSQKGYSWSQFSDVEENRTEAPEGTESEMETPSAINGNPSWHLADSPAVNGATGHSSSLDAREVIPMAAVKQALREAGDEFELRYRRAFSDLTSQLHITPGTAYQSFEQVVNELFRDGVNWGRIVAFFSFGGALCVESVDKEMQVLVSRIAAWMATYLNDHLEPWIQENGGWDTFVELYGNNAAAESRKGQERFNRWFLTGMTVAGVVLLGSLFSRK
MCL1 BIM primary – inhibitors of MCL1 binding to BIM-BH3, primary screen, biochemical, fluorescence polarization; Induced myeloid leukemia cell differentiation protein Mcl-1 (Homo sapiens), Q07820; inhibition, % at 10.9 µM; actives 0.68% (n = 320,000); AID 2057, 2009; GST-MCL1 / FITC-Bim-BH3 fluorescence polarization;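 active means inhibition above the mean inhibition of all tested compounds plus 3 SD, set per campaign, cut at about 40% in these data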;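 further: 0% = DMSO wells and 100% = unlabeled Bim-BH3 peptide control; higher means more loss of mP so more displacement of Bim peptide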
* marks the source's active call; other numbers are inactive results; / = no result shown.

SMILES	Mcl1-Noxa inh	Mcl-1 Bim block	Mcl1 Bid PPI	GLD-1 RNA inh	Bcl-xL primary	MCL1 BIM primary
Cc1cccc(C)c1NC(=O)CN1C(=O)S/C(=C\c2cccn2-c2cccc(C(=O)O)c2)C1=O	-2.5	0.0	-34.2	5.8	9.9	-0.5
Cc1ccc(C)n1-c1cccc(C(=O)Nc2ccccc2)c1	15.5	/	-37.7	-4.5	-7.8	-11.2
COc1ccc(/C=C/C(=O)c2ccc(NC3=NCCCS3)cc2)cc1OC	50.8*	5.0	-18.5	-4.5	6.3	-0.3
Cc1ccc(/C=C2/C(=O)c3ccc(C(=O)O)cc3C2=O)o1	72.1*	0.0	-95.2	/	/	/
CCOC(=O)C(=O)c1c(-c2ccc(C)cc2)nc2ccccn12	23.9	-4.0	-6.6	7.4	63.1*	7.3
Cc1ccc(S(=O)(=O)NC(C(=O)Oc2ccc3ccc(=O)oc3c2)c2ccccc2)cc1 (stereo not drawn)	7.3	-6.0	-14.6	0.7	-3.1	-7.0
CC1CN(C2CCN(C(=O)COc3ccc(Cl)cc3)CC2)CC(C)O1 (stereo not drawn)	34.8	-1.0	57.3*	1.6	2.3	-4.9
CCOc1ccc(OCC)c(NC(=O)CN2CCN(c3ccc(C)cc3C)CC2)c1	17.7	-5.0	50.6*	-5.3	-0.5	-1.4
COc1ccc(NS(=O)(=O)c2cccc3ccccc23)cc1	/	/	/	-1.6	8.6	5.7
COc1ccc(N=Nc2c(C)[nH]c3ccccc23)cc1	/	/	/	16.5	17.9	15.0
Cc1ccccc1C(=O)Nc1ccc2c(C#N)c3nc4ccccc4nc3n2c1	70.4*	4.0	84.1*	12.7	41.6*	36.6
CC(=O)Nc1ccc(S(=O)(=O)NCc2nc(-c3cccc(C)c3)no2)cc1	/	/	/	-4.5	-9.7	-27.6
CCN(CC(=O)Nc1cc(Cl)ccc1C)C(=O)CCS(=O)(=O)c1ccc(C)cc1	/	/	/	1.0	-5.5	-17.4
C/C=C/c1ccc(OCCCCn2cncn2)c(OC)c1	23.4	-2.0	56.8*	2.6	0.4	-2.8
CC(NC(=O)c1ccco1)c1ccc(-n2ccnc2)cc1 (stereo not drawn)	/	/	/	-0.8	2.4	-3.0
C=CC(=O)NCC1OCCc2ccccc21 (stereo not drawn)	-5.1	-3.0	-29.4	1.7	1.1	-4.5
O=[N+]([O-])c1ccc(Cl)c2cccnc12	-6.4	-2.0	-8.3	1.5	-0.3	-1.8
C#CCn1cc(/C=N/NC(=O)COc2cccc3cccnc23)c2ccccc21	69.7*	-7.0	85.5*	-1.2	-9.9	-14.1
COC(=O)CSc1[nH]c2ccc(Br)cc2c1[N+](=O)[O-]	17.2	0.0	-2.7	-2.4	5.8	11.7
COc1cccc(C(=O)Nc2ccc(N(C)C)cc2)c1OC	65.1*	-5.0	-42.4	9.7	1.7	4.8
CCN1/C(=C/c2ccc3cc(C)ccc3[n+]2CC)Sc2ccccc21	-17.4	5.0	9.0	57.4*	-40.0	-106.2
COc1ccc(-n2cc(-c3ccccc3)[nH]c2=S)cc1	11.0	-16.0	-102.0	3.1	-0.8	-5.4
CCOc1ccccc1NC(=O)COC(=O)c1ccc2ccccc2n1	/	/	/	4.3	2.5	1.4
COc1ccc(Cl)cc1-n1c(C)cc(C=O)c1C	6.4	44.0*	-9.0	-6.0	-4.6	-9.9
Cc1ccc2nc(N3CCC(C(=O)O)CC3)nc(-c3ccccc3)c2c1	7.3	-1.0	5.7	0.1	9.1	5.0
COc1ccc(N/C(=C(/C(Cl)=C(Cl)Cl)[N+](=O)[O-])n2nnc3ccccc32)cc1	43.4	0.0	91.4*	17.6	39.2*	41.2*
CCCCN(CC)CCNc1c(N2CCN(C(=O)OCC)CC2)c(=O)c1=O	75.2*	-2.0	-47.7	1.3	1.2	1.8
O=C(NCC[C@@H]1C[C@@H]2C=C[C@H]1C2)c1cc(COc2ccc(F)cc2F)on1	/	/	/	-0.3	-3.9	-3.8
N#C/C(=C\c1cccnc1)C(=O)Nc1ccccc1	5.2	-4.0	-9.4	28.6	30.7*	27.2
